# The panel holds about 79,000 compounds, 15% with a hit somewhere; the sample as a whole holds those more often. A number with no mark means an inactive call. Calls of active or inactive are those of the source. Rule as the data show it: active = growth inhibition above about 70%; inactive = the rest.
# Experiment: NCI Yeast Anticancer Drug Screen. Data for the rad50EPP+ strain (AID 151);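 also: 0% = growth of vehicle-treated control cultures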
# Conditions: S. cerevisiae rad50 mutant strain, at 11.0 µM, stronger effect = higher value
# How it was run: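 Yeast strain carrying rad50 alteration (rad50EPP+) exposed to compounds; growth inhibition measured relative to vehicle-treated controls.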
row,SMILES,growth inhibition
1,c1ccc(-c2cc(C3CO3)c3ccccc3n2)cc1 (stereo unspecified),24%
2,S=C1C(=Nc2ccccc2)N(c2ccccc2)/C(=N\c2ccccn2)N1c1ccccc1,-3%
3,CCC(OC(C)=O)C1CC(C(C)C)CCC1C (stereo unspecified),15%
4,CC(C)=CCc1c2c(c(O)c3c(=O)c(-c4ccc(O)c(O)c4)coc13)C=CC(C)(C)O2,-21%
5,O=C(NC(N1CCN(c2cc3c(cc2F)c(=O)c(C(=O)O)cn3C2CC2)CC1)(C(F)(F)F)C(F)(F)F)c1ccccc1,4%
6,Fc1cc(F)c(F)c(S)c1F,45%
7,COc1ccc2cc3c4cc5c(cc4cc[n+]3cc2c1OC)OCO5,60%
8,CCCCCCCCNCCCCCCCC,24%
9,Nc1cc(Cl)ccc1Nc1ccccc1,-19%
10,O=C(/C(=C/c1ccc(O)cc1)c1ccccc1)c1ccccc1,1%
11,O=Cc1ccccc1C=O,-2%
12,C1=CCN([B-](c2ccccc2)[C+]2CCCCC2)C=C1,-3%
13,CC/C(=C(\c1ccccc1)c1ccc(OCC[N+](C)(C)C)cc1)c1ccccc1,94% (active)
14,O=S(=O)(c1cccc(C(F)(F)F)c1)N1c2ccccc2-n2cccc2C1c1cccnc1 (stereo unspecified),-54%
15,Nc1ccc2c(c1)C(=O)c1c(F)cccc1-2,53%
16,CN(C)/C(=N/C(=S)Nc1ccccc1)SCc1ccccc1,-5%
17,CCN(CC)C(=S)N/N=C(\C)c1ccccc1O,15%
18,CC(C)OC(=O)NNc1cc(Cl)ccc1Cl,60%
19,CC(C)CCC[C@@H](C)[C@H]1CC[C@H]2[C@@H]3CC[C@H]4C[C@H](N)CC[C@]4(C)[C@H]3CC[C@]12C,7%
20,O=C1c2ccccc2-c2ccc(N=Cc3ccccc3)cc21,34%

# Same assay, conditions: S. cerevisiae rad50 mutant strain, at 33.0 µM, stronger effect = higher value
row,SMILES,growth inhibition
1,COc1ccc2nc3cccc([N+](=O)[O-])c3c(NCCNCCN(C)C)c2c1,-4%
2,Cc1cccc(/C=N/NC(=S)NC2CCCCC2)n1,-13%
3,COC(=O)C(=O)c1c(-c2ccc(Cl)c(Cl)c2)[nH]c2[nH]n(-c3ccccc3)c(=O)c2c1=O,56%
4,c1ccc([P+](CCN2Cc3ccccc3C2)(c2ccccc2)c2ccccc2)cc1,-8%
5,Cc1cc(C)c2[s+]snc2c1,20%
6,CC(C)(Br)C(=O)/C=C/c1ccccc1,88% (active)
7,Cc1ccc(S(=O)(=O)NC(=O)C2C(=O)CC3(CCCCC3)CC2=O)cc1,-12%
8,NC(=S)N1N=C2c3ccccc3CC[C@H]2[C@@H]1c1ccc(Cl)cc1,8%
9,O=[N+]([O-])/C=C/c1cc2ccc3ccccc3c2[nH]1,93% (active)
10,O=C1C(=C2CCCC2)CCC1CN1CCCCC1 (stereo unspecified),80% (active)
11,OC(CC(O)(C(F)(F)F)C(F)(F)F)c1ccc(C(O)CC(O)(C(F)(F)F)C(F)(F)F)cc1 (stereo unspecified),25%
12,COc1cc2c(cc1OC)[C@@H](Nc1ccc(C#N)cc1)C1COC(=O)[C@@H]1C2c1cc(OC)c(O)c(OC)c1 (stereo partly specified),6%
13,O=c1cccccc1[O-].O=c1cccccc1[O-].O=c1cccccc1[O-].[Eu+3],95% (active)
14,O=C1c2ccccc2C(=O)c2sc(Nc3ccccc3Cl)nc21,99% (active)
15,NC(CCCCCCCCCCCCC(N)C(=O)c1ccccc1)C(=O)c1ccccc1 (stereo unspecified),-1%
16,CC1=C(C)C(=O)C2=C(OCCO2)C1=O,10%
17,c1ccc(-c2cc(C3CO3)c3ccccc3n2)cc1 (stereo unspecified),46%
18,S=C1C(=Nc2ccccc2)N(c2ccccc2)/C(=N\c2ccccn2)N1c1ccccc1,11%
19,CCC(OC(C)=O)C1CC(C(C)C)CCC1C (stereo unspecified),46%
20,CC(C)=CCc1c2c(c(O)c3c(=O)c(-c4ccc(O)c(O)c4)coc13)C=CC(C)(C)O2,-8%
21,O=C(NC(N1CCN(c2cc3c(cc2F)c(=O)c(C(=O)O)cn3C2CC2)CC1)(C(F)(F)F)C(F)(F)F)c1ccccc1,27%
22,Fc1cc(F)c(F)c(S)c1F,90% (active)
23,COc1ccc2cc3c4cc5c(cc4cc[n+]3cc2c1OC)OCO5,77% (active)
24,CCCCCCCCNCCCCCCCC,92% (active)
25,Nc1cc(Cl)ccc1Nc1ccccc1,28%
26,O=C(/C(=C/c1ccc(O)cc1)c1ccccc1)c1ccccc1,15%

# Source: PubChem BioAssay (NCI)
